Compounds with a hit are over-represented: about 8.7% of the library has one in this group of screens.
HP1b chromo inh: blocks HP1-beta chromodomain binding to methylated histone tails; P83916; AlphaScreen HP1-beta / biotin-H3K9me3 peptide binding; Potency, µM (series often up to 114 µM), without a hit: at the highest dose activity change, negative = inhibition, hits mostly inhibitors; hit rate 0.56% among 390,000; also: nearly all actives have a fitted effect of over 70% in size
Target sequence (P83916 whole entry, looked up): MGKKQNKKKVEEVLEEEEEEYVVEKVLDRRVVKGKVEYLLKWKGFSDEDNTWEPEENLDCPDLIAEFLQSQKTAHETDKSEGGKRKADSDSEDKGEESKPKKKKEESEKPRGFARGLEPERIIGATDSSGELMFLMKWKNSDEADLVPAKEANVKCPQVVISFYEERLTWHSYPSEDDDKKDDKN
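HP1-beta protein (50 nM final) preincubated 30 min at room temperature with biotinylated H3(1-18)K9me3 peptide (50 nM) in PBS pH 7.4, 0.01% Tween-20, then compound added for 30 min. AlphaScreen streptavidin donor/nickel chelate acceptor beads (10 ug/mL final), 30 min dark, luminescence read.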
Sfp PPTase inh: inhibitors of Bacillus subtilis Sfp phosphopantetheinyl transferase. Biochemical Sfp PPTase activity, qHTS. Potency, µM, for inactives: largest response in the series, negative = inhibition, most hits filed as inhibitors. AID 1490. hit rate 3.5% among 310,000;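 also: the enzyme is Sfp with the accession as filed and its product quenches rhodamine fluorescence; 0% = enzyme reaction without inhibitor and -100% = no enzyme wells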
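Step 1, compound plus 15 nM Sfp-PPTase, 15 min, room temperature. Step 2, add rhodamine-CoA (5 uM) and BHQ-2-YbbR (12.5 uM). Step 3, read 525/598 nm fluorescence at 0 and 30 min.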
BAZ2B block: BAZ2B (human) inhibition | hit rate 4.4% among 360,000 | AID 504333 | AlphaScreen BAZ2B-H3K14Ac peptide displacement | Potency, µM (titrated, usually from 114 µM), without a hit: at the highest dose activity change, negative = inhibition, usual class: inhibitors | Q9UIF8; also: % is scaled to controls: 0 for no effect and ±100 for the full control effect; nearly all actives have a fitted effect of over 60% in size
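AlphaScreen luminescence quantifies BAZ2B engagement of H3K14Ac peptide; the protein and biotinylated peptide are both at 50 nM final, buffer PBS pH 7.4 with 0.01% Tween-20, all steps at room temperature.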
ALOX12 inh: inhibitors of human 12S-lipoxygenase ALOX12 | P18054 | purified 12hLO, xylenol orange hydroperoxide absorbance | Potency, µM (top dose mostly 108 µM), for the others: at the top dose activity change, negative = inhibition, most hits filed as inhibitors | hit rate 1.1% among 580,000; also: % is scaled to controls: 0 for no effect and ±100 for the full control effect
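Hydroperoxide product was detected by ferrous iron/xylenol orange as the 573 to 405 nm absorbance ratio. Arachidonic acid at 40 uM (final) was turned over for 30 min at room temperature by 150 nM human 12hLO, pH 7.0 Hepes buffer, after 15 min compound preincubation.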
JMJD2A Tudor inh: inhibitors of human JMJD2A Tudor domain; O75164; AlphaScreen JMJD2A-Tudor / H3K4me3 peptide binding; Potency, µM (series often up to 114 µM), inactives show at the top dose activity change, negative = inhibition, actives largely listed as inhibitors; hit rate 4.4% among 390,000; AID 504339; also: % is scaled to controls: 0 for no effect and ±100 for the full control effect; nearly all actives have a fitted effect of over 50% in size
G9a block: inhibitors of human histone lysine methyltransferase G9a; Q96KQ7; G9a H3K9 monomethylation, AlphaScreen, 2 h; Potency, µM (titrated, usually from 102 µM), without a hit: at the top dose activity, negative = inhibition, actives largely listed as inhibitors; hit rate 8.8% among 350,000; also: % is scaled to controls: 0 for no effect and ±100 for the full control effect; nearly all actives have a fitted effect of over 75% in size
Target sequence (Q96KQ7 913-1193 limits assumed): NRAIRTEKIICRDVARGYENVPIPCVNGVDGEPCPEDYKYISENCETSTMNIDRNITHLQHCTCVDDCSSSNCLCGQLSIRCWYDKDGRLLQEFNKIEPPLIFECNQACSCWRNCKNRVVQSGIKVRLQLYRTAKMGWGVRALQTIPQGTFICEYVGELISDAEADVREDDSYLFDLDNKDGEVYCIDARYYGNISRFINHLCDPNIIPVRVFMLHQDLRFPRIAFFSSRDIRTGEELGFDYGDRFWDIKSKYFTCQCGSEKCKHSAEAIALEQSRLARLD
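AlphaScreen detection with an anti-monomethyl H3K9 antibody quantified product after a 2 h room-temperature reaction containing 500 nM biotinylated H3K9 peptide, 20 µM SAM and 20 nM enzyme, which had been preincubated 15 min with compound.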
Numbers without * were called inactive; [ ] = another dose, or the depositor's remark. Calls follow the shape of the dose curve; as a rule, active = well fitted curve in the direction sought with a large enough effect; inconclusive = small, poorly fitted or top-dose-only effect, or another doubt; inactive = no such curve, though single readings can be large; an effect the other way counts as inactive or inconclusive. Potency is read from the fitted curve at half-maximal effect.

Results for CCN(c1ccc(NC(=O)COC(=O)/C=C/c2cccs2)cc1)C(C)C ?
HP1b chromo inh: 35µM*; Sfp PPTase inh: 14%; BAZ2B block: 18µM*; ALOX12 inh: -3%; JMJD2A Tudor inh: 22µM*; G9a block: 8.9µM*

Results for Cc1ccc(C)c(-c2[nH]ncc2CN2CCCC(CO)(CCc3ccccc3)C2)c1 (configuration not stated) ?
ALOX12 inh: 7%

Results for O=C(O)c1ccc(Cl)c(S(=O)(=O)N(Cc2ccccc2)c2ccc(Cl)cc2)c1 ?
HP1b chromo inh: 17%; Sfp PPTase inh: 19%; BAZ2B block: -23%; ALOX12 inh: inconclusive; JMJD2A Tudor inh: -17%; G9a block: 50µM*

How did O=C(c1cccc(F)c1)N(Cc1ccco1)C1CC1 do in these assays?
ALOX12 inh: -11%

How did O=C(CCCc1ccccc1)Nc1ccc(S(=O)(=O)N2CCOCC2)cc1 do in these assays?
HP1b chromo inh: 45%; Sfp PPTase inh: 4%; BAZ2B block: -17%; ALOX12 inh: -5%; JMJD2A Tudor inh: 3%

What do the screens show for `COc1cc(CNCc2c[nH]c3ccccc23)cc(OC)c1`?
HP1b chromo inh: inconclusive; Sfp PPTase inh: -3%; BAZ2B block: 56µM*; ALOX12 inh: inconclusive; JMJD2A Tudor inh: 3.5µM*; G9a block: 14µM*

How did COCc1nnc(NC(=O)CCCOc2ccccc2)s1 do in these assays?
HP1b chromo inh: 37%; Sfp PPTase inh: 10%; BAZ2B block: -2%; ALOX12 inh: -14%; JMJD2A Tudor inh: -26%; G9a block: 5%[12.7 µM]

Results for CCOC(=O)C(=Cc1ccc(-n2ccnc2)cc1)C(=O)OCC ?
HP1b chromo inh: 34%; Sfp PPTase inh: -29%; BAZ2B block: inconclusive; ALOX12 inh: -12%; JMJD2A Tudor inh: -15%; G9a block: 45µM*

What do the screens show for `COc1ccccc1NC1=C(Cl)C(=O)N(C2CCCCC2)C1=O`?
HP1b chromo inh: -14%; Sfp PPTase inh: -15%; BAZ2B block: inconclusive; ALOX12 inh: inconclusive; JMJD2A Tudor inh: inconclusive; G9a block: 45µM*

How did CN(Cc1cccc(OC(F)(F)F)c1)C(=O)C1(c2ccc(Cl)cc2)CCOCC1 do in these assays?
ALOX12 inh: 8%[6.33 µM]

How did CCn1c(SCC(=O)c2ccc(O)c(O)c2)nnc1-c1ccccc1OC do in these assays?
HP1b chromo inh: inconclusive; Sfp PPTase inh: -21%; BAZ2B block: 79µM*; ALOX12 inh: inconclusive; JMJD2A Tudor inh: 28µM*; G9a block: inconclusive

What do the screens show for `COCc1noc([C@@H]2CC(F)(F)CN2C(=O)Cc2ccccc2F)n1`?
ALOX12 inh: 57%

Results for CC(=O)N(c1ccc2oc(=O)sc2c1)S(=O)(=O)c1cccs1 ?
HP1b chromo inh: 28%; Sfp PPTase inh: 11µM*; BAZ2B block: -9%; ALOX12 inh: inconclusive; JMJD2A Tudor inh: inconclusive; G9a block: inconclusive

How did O=C(Nc1ccc2nc(SCc3ccc(I)cc3)sc2c1)c1ccc(Cl)cc1 do in these assays?
ALOX12 inh: 30%

What do the screens show for `N#Cc1ccsc1NC(=O)c1ccc(Cl)c([N+](=O)[O-])c1`?
HP1b chromo inh: 4%; Sfp PPTase inh: -3%; BAZ2B block: -29%; ALOX12 inh: -20%; JMJD2A Tudor inh: -6%

What do the screens show for `COc1ccccc1NS(=O)(=O)c1ccc2c(c1)n(C)c(=O)n2C`?
HP1b chromo inh: 11%; Sfp PPTase inh: -4%; BAZ2B block: inconclusive; ALOX12 inh: 8%[57.4 µM]; JMJD2A Tudor inh: -1%; G9a block: -6%[59 µM]

What do the screens show for `COc1cccc(CN2CCSCC2)c1OC`?
HP1b chromo inh: inconclusive; Sfp PPTase inh: -18%; BAZ2B block: 79µM*; ALOX12 inh: inconclusive; JMJD2A Tudor inh: 20µM*

What do the screens show for `O=C(CN1CCOCC1)c1c[nH]c2ccccc12`?
HP1b chromo inh: 31%; Sfp PPTase inh: 14%; BAZ2B block: -29%; ALOX12 inh: 0%; JMJD2A Tudor inh: -8%; G9a block: 36%[0.501 µM]

How did O=C(c1ccc(COc2ccc3ccccc3c2)o1)N1N=C(C(F)F)CC1(O)C(F)F (configuration not stated) do in these assays?
HP1b chromo inh: 34%; Sfp PPTase inh: 32µM*; BAZ2B block: 4%; ALOX12 inh: -13%; JMJD2A Tudor inh: -11%; G9a block: 4%

What do the screens show for `CNC(=O)CSc1nc2nc(C)cc(C)n2n1`?
HP1b chromo inh: 40%; Sfp PPTase inh: -6%; BAZ2B block: -30%; ALOX12 inh: 188%; JMJD2A Tudor inh: -1%; G9a block: 19%

Results for CCOc1ccccc1OCCN1CCC(Cc2ccccc2)CC1 ?
HP1b chromo inh: -13%; Sfp PPTase inh: -5%; BAZ2B block: 56µM*; ALOX12 inh: -23%; JMJD2A Tudor inh: 45µM*; G9a block: 16µM*

How did O=C(CCCN1C(=O)/C(=C\c2cccs2)SC1=S)Nc1ccc(O)cc1 do in these assays?
HP1b chromo inh: -35%; Sfp PPTase inh: 23%; BAZ2B block: -34%; ALOX12 inh: inconclusive; JMJD2A Tudor inh: -32%; G9a block: -1%

What do the screens show for `CN(C)c1ccc(N2C(=NC(=O)C3CCCO3)SC3CS(=O)(=O)CC32)cc1` (configuration not stated)?
HP1b chromo inh: 9%; Sfp PPTase inh: -2%; BAZ2B block: inconclusive; ALOX12 inh: -1%; JMJD2A Tudor inh: inconclusive; G9a block: 45µM*

What do the screens show for `CC(=O)c1cnc2c(-c3ccc(Cl)cc3)cnn2c1C`?
HP1b chromo inh: -1%; Sfp PPTase inh: 10%; BAZ2B block: 7%; ALOX12 inh: -2%; JMJD2A Tudor inh: -11%[11.4 µM]; G9a block: 25%[59 µM]

What do the screens show for `c1ccc(CSc2nnc(Cc3ccccc3)o2)cc1`?
HP1b chromo inh: 46%; Sfp PPTase inh: inconclusive; BAZ2B block: 56%; ALOX12 inh: 0%; JMJD2A Tudor inh: 79µM*; G9a block: inconclusive

How did COc1cccc(-c2cc(=O)c3cc(NC(=O)c4ccccc4)ccc3[nH]2)c1 do in these assays?
HP1b chromo inh: 18%; Sfp PPTase inh: 11%; BAZ2B block: 0%; ALOX12 inh: -14%; JMJD2A Tudor inh: -24%; G9a block: 10%

How did CCCNC(=O)CNC(=O)c1ccc2ccccc2n1 do in these assays?
ALOX12 inh: -7%

What do the screens show for `CN1C(=O)CC[C@]2(C(=O)NCc3ccc(Cl)cc3)CCCC[C@@H]12`?
ALOX12 inh: 41%

Results for COc1cccc(CNC(=O)[C@H](CCSC)NC(=O)N2CCn3c2nc2ccccc23)c1 ?
HP1b chromo inh: 24%; Sfp PPTase inh: 3%; BAZ2B block: inconclusive; ALOX12 inh: 5%; JMJD2A Tudor inh: -22%; G9a block: 50µM*

Screens (PubChem)
